Screens as filed in PubChem.
ERK EGF block = inhibitors of EGF-stimulated ERK signaling pathway; HEK293-V1b, EGF-stimulated phospho-ERK AlphaScreen; Potency, µM (highest dose often 11.5 µM), for the others: top-dose activity change, negative = inhibition, actives largely listed as inhibitors; 130,000 tested, 0.41% active; AID 1454;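 note: plate controls were stimulated vehicle wells for no effect and unstimulated vehicle basal for full effect; nearly all actives have a fitted effect of over 55% in size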
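Homogeneous cell-based phospho-ERK assay: HEK293/V1b cells in 1% FBS, compound 30 min then EGF 5 min, AlphaScreen luminescence. Activity normalized between DMSO and 25 nM EGF controls; AC50 from Hill modelling.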
IMPase Li cell = cell-permeable IMPase inhibitors with lithium potentiation; CHO-M1 cells, IP1 TR-FRET (IP-One), carbachol + lithium; Potency, µM (titrated, usually from 59.4 µM), without a hit: at the top dose activity, negative = IMPase inhibition, usual class: inhibitors; 210,000 tested, 0.35% active;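 note: IP1 builds up when IMPase is blocked and the TR-FRET signal falls; plate controls were basal vehicle for no effect and high inhibitor control for full effect; nearly all actives have a fitted effect of over 50% in size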
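CHO-M1, 2000 cells/well, 16–30 h culture; cpd + low Li+, 30 min 37C; lysis with d2-IP1/Eu-anti-IP1 Ab, 10 min RT; TR-FRET 665/620 ratio and 620 channel; AC50 via Hill.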
NPSR antagonist = antagonists of human neuropeptide S receptor cAMP signaling | Potency, µM (series often up to 38.3 µM), for the others: at the top dose activity change, negative = inhibition, hits mostly inhibitors | 220,000 tested, 1% active | CHO-NPSR cells, cAMP TR-FRET, antagonist mode | Q6W5P4 | AID 1461; note: nearly all actives have a fitted effect of over 50% in size
Target sequence (Q6W5P4 whole entry, looked up): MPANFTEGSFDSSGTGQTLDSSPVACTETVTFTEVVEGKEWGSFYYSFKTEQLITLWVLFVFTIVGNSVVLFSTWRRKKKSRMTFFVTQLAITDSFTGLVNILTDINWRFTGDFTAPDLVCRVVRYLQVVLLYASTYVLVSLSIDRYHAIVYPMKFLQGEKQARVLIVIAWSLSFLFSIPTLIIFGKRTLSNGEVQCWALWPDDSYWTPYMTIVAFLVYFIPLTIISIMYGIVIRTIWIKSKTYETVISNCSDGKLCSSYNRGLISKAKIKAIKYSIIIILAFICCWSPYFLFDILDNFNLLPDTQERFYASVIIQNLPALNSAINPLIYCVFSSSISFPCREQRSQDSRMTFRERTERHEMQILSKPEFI
* hit, by the source's call; ? = inconclusive; · = not tested or not shown; ! = not active in a repeat; [ ] = dose if it differs, or a comment. The sample as a whole holds a higher share of hits than the screen did. Calls come from the whole dose curve; as a rule, active = well fitted curve in the direction sought with a large enough effect; inconclusive = small, poorly fitted or top-dose-only effect, or another doubt; inactive = no such curve, though single readings can be large; an effect the other way counts as inactive or inconclusive. Unless noted, % is set by controls: 0 for no effect and ±100 for the full control effect; potency is the fitted concentration of half-maximal effect.

SMILES | ERK EGF block | IMPase Li cell | NPSR antagonist
COc1cc(C(CCN2CCCC2)c2c(OC)cc(OC)c3ccc(=O)oc23)cc(OC)c1OC (stereo not drawn) | -9%[57.5 µM] | · | -43%
COc1ccc(/C=N\Nc2ccccc2[N+](=O)[O-])c(C(=O)O)c1OC | -11%[57.5 µM] | · | 30%
CC1(CC(=O)O)O[C@H]2CCCCC[C@H]2O1 (stereo partly drawn) (tested in a mixture with another compound) | · | -4% | ·
CC(C)CN=Cc1c(O)c([N+](=O)[O-])cc2oc3c(c12)CCCC3 | -7% | 12% | ?
CCCCCCCCCCn1ccc(=N)cc1 | ? | · | 7.9µM*
C[C@@]12C=CC(=O)C=C1CC[C@@H]1[C@@H]2[C@H](O)C[C@]2(C)[C@@H]1CC[C@]2(O)C(=O)CO | 2%[25.7 µM] | 0% | ·
CN1CCN(c2ccnc(-c3ccoc3)n2)CC1 | · | 0% | ·
CCOC(=O)C1CCN(c2nc(-c3ccccc3)nc3c2oc2ccccc23)CC1 | · | 37%[38.3 µM] | 13µM*
COc1ccc(/C=N/Nc2cc(C)nc(-n3nc(C)cc3C)n2)c(OC)c1 | -7% | 8% | -57%
O=[N+]([O-])c1ccc2c(c1Nc1ccccc1)=NC1(CCCCC1)N=2 | · | 9%[38.3 µM] | -11%[46.1 µM]
CCN(CC)S(=O)(=O)c1ccc(NC(=O)Nc2cccc(C(F)(F)F)c2)cc1 | · | 25%[38.3 µM] | 16µM*
Cc1ccc(-c2nn(-c3ccccc3)cc2/C=N/NC(=O)c2ccc(Br)o2)cc1 | · | 19%[38.3 µM] | 7.9µM*
O=[N+]([O-])c1cc2oc3c(c2c(C=NCc2ccccc2)c1O)CCCC3 | -3% | 15% | 10µM*
Cc1cc(C)n2nc(SCN3C(=O)c4ccccc4C3=O)nc2n1 | · | 13µM* | -7%[46.1 µM]
CCc1cc2ccccc2nc1SCC(=O)Nc1cc(C)on1 | · | 10µM* | -4%[46.1 µM]
COc1ccc(-c2nc3cnc(N4CCNCC4)nc3n(CCC#N)c2=O)cc1 | 3% | 0% | ·
Cc1cc(C)n(-c2nc(Nc3ccccc3)nc(-n3nc(C)cc3C)n2)n1 | · | ? | 4%[46.1 µM]
Cc1nn(C(=O)c2ccc([N+](=O)[O-])cc2)c(C)c1Br | -11%[57.5 µM] | · | -13%
Fc1cccc(Nc2ncnc3[nH]ncc23)c1 | 25µM* | -12% | -20%
CC(=O)NCCNc1ncncc1-c1ccc(N(C)C)cc1 | · | 8% | ·
CCOc1ccccc1/C=N/Nc1ccccc1[N+](=O)[O-] | · | · | -6%[46.1 µM]
Cc1ccc(-c2csc(N/N=C/c3ccco3)n2)cc1 | · | 2%[38.3 µM] | -16%[46.1 µM]
Cc1cccc(CN2CCN([C@@H](c3ccccc3)c3ccc(Cl)cc3)CC2)c1 | -2%[25.7 µM] | 2% | ·
Cc1ccc(NC(=O)C2=C(c3ccccc3)S(=O)(=O)CCS2(=O)=O)cc1 | -11% | 19% | 10µM*
CCSc1nnc(NC(=O)CCc2ccc(OC)cc2)s1 | -4% | ? | -1%
SMILES | ERK EGF block | IMPase Li cell | NPSR antagonist
O=c1cnc2cncnc2n1Cc1ccccc1 | · | 2% | ·
CCCC/C=C/C(NC(=O)c1ccco1)c1ccccc1 (stereo not drawn) | 0% | 3% | ·
COc1cc(C(CCN2CCN(c3ccccc3)CC2)c2c(OC)cc(OC)c3c(C)cc(=O)oc23)cc(OC)c1OC (stereo not drawn) | -19%[57.5 µM] | · | 6.3µM*
OC1(c2ccc(Cl)cc2)CN(c2ccccc2)C2=[N+]1CCS2 (stereo not drawn) | -2% | 13% | 10µM*
COc1cccc([C@@H]2Oc3ccc(OC)cc3C(=O)[C@H]2OC(=O)Nc2ccc(OC(F)F)cc2)c1 | -1% | 7% | ·
O=C(CC(C(=O)NCc1ccccc1)c1nc2ccccc2c(=O)[nH]1)NCc1ccccc1 (stereo not drawn) | 4%[57.5 µM] | · | 3%[7.67 µM]
CCOC(=O)CCc1nc2ccccc2[nH]1 | · | -1%[38.3 µM] | 9%[46.1 µM]
CCNc1ncc2nc(-c3ccc(Cl)cc3)c(=O)n(Cc3ccc(F)cc3)c2n1 | · | 2µM* | ·
COc1ccc(Cl)cc1NC(=O)C(C)N1CCN(C/C=C/c2ccccc2)CC1 (stereo not drawn) | · | 50%[38.3 µM] | 10µM*
CC[C@H]1C2=C3C(CC[C@H]4C(OCc5ccc(F)cc5C(F)(F)F)OC[C@](C)([C@@H]34)N(C(=O)OC(C)(C)C)C2)C(COC)C1COC (stereo partly drawn) | -2% | -6% | ·
CCc1c(C)sc(NC(=S)N2CCN(S(C)(=O)=O)CC2)c1C(=O)OC | 28µM* | · | -18%
O=C(O)/C=C/c1ccc([N+](=O)[O-])o1 | 8% | -6% | 7%
CCOC(=O)c1cccc(NC(=O)/C=C/c2ccc([N+](=O)[O-])cc2)c1 | 32µM* | 12% | 1%
O=C(O)c1ccc(NC2=C(Cl)C(=O)c3ccccc3C2=O)cc1 | 10µM* | · | ?
O=C1CC(c2ccccc2Cl)CC(O)=C1C=Nc1ccccc1 (stereo not drawn) | ? | 16% | -15%
NCCNc1cccc2ccccc12 | · | -11% | ·
COc1ccc(C(C)C(=O)c2ccc(O)cc2O)cc1 (stereo not drawn) | -3% | 32% | ·
O=C(N/N=C1\CC2CC=CC12)c1ccccc1Cl (stereo not drawn) | -4% | 3% | 8%
Cc1nn(-c2ccccc2)c(Cl)c1/C=C1\SC(=S)N(CCCCCC(=O)O)C1=O | -3%[57.5 µM] | · | -57%
CCCCC1=CC2=C(OC(C)=O)C(=O)C(C)(OC(=O)c3ccc(Cl)nc3)C(=O)C2=CO1 (stereo not drawn) | -3% | 14% | ·
CCCCCCCCCCCCCCC[C@@H](O)[C@H](CO)NC(C)=O | -3% | -10% | ·
O=C1CC(c2ccc3c(c2)OCO3)c2cc(O)ccc2O1 (stereo not drawn) | · | 31% | ·
COc1ccc(Nc2c([N+](=O)[O-])ccc3c2=NC2(CCCCC2)N=3)cc1 | 14µM* | 50% | 10µM*
COC(=O)c1ccccc1NC(=O)CSc1nnnn1-c1ccc(C)cc1C | · | 10µM* | -27%[46.1 µM]
Cc1cc(C(C)(C)C)cc(CNC2CCCCC2)c1O | · | -2% | ·
SMILES | ERK EGF block | IMPase Li cell | NPSR antagonist
CNC(=O)C(Sc1nc(C)nc2c1oc1ccccc12)C(C)=O (stereo not drawn) | · | 4.5µM* | -7%[46.1 µM]
O=C(c1ccncc1)N1CCC2(CCCN(c3ccc(-c4ccccc4)cc3)C2)CC1 | 8% | 9% | ·
C=CCN1C(=O)S/C(=C/c2ccc(Sc3nc4ccccc4[nH]3)o2)C1=O | 25µM* | 6% | 6%
CC1=NN(c2ccccc2)C(=O)/C1=C\c1cc(C)n(-c2ccccc2)c1C | -5% | 18% | -17%[46.1 µM]
CCN1CCN(Cc2c(O)ccc3c2O/C(=C\c2ccccc2)C3=O)CC1 | -4% | -13% | ?
CCOc1ccc2cc(C#N)c(SCC(=O)N3CCOCC3)nc2c1 | · | 2.8µM* | -1%[46.1 µM]
COc1ccc(-c2[nH]nc3oc(=O)c(CCO)c(C)c23)cc1 | 16µM* | 3% | 7%
CCc1ccccc1 | · | -4% | ·
CCCCCc1cc(=O)oc2c(C(CCN3CCCCC3)c3cc(OC)c(OC)c(OC)c3)c(OC)cc(OC)c12 (stereo not drawn) | ? | · | 10µM*
N[C@@H](Cc1cc(CP(=O)(O)O)cc(-c2ccccc2Cl)c1)C(=O)O | -6% | 6% | ·
